Giardia killer: Giardia lamblia killing; actives 0.15% (n = 340,000); activity change, % at 7.66 µM, hits read low; Giardia lamblia trophozoite viability; in the data active = activity change below about -80%; inconclusive = between about -30% and that limit;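 also: parasites exposed to compound for two days anaerobically before the ATP read; % is scaled to controls: 0 for no effect and ±100 for the full control effect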
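Trophozoite viability was measured as ATP-dependent luminescence, read 15-30 min after reagent addition. Before that, parasites at 100 cells/well were exposed to compounds for 48 h, anaerobically, at 37 deg C.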
B2AR arrestin: agonists driving beta-arrestin recruitment to human beta2-adrenergic receptor | P07550 | beta-arrestin recruitment to beta2AR, cell-based reporter | Potency, µM (series often up to 46.1 µM), without a hit: top-dose activation, most hits filed as activators | actives 0.02% (n = 330,000) | AID 492947; active = well fitted activation curve with a large enough effect; inconclusive = small, poorly fitted or top-dose-only effect;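 also: potency is read from the fitted curve at half-maximal effect; 0% = DMSO controls and full agonism = EC100 isoproterenol or metaproterenol; nearly all actives have a fitted effect of over 65% in size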
DRD3 antagonist: antagonists of human D3 dopamine receptor; P35462; D3R cells, DiscoveRx beta-arrestin luminescence, antagonist mode; hits give low values; max response, negative = inhibition, %; actives 2.5% (n = 360,000); AID 652054; in the data active = max response below about -50%; inconclusive = no clear call, values can overlap the other calls; also: % is scaled to controls: 0 for no effect and ±100 for the full control effect
Target sequence (P35462 whole entry, looked up): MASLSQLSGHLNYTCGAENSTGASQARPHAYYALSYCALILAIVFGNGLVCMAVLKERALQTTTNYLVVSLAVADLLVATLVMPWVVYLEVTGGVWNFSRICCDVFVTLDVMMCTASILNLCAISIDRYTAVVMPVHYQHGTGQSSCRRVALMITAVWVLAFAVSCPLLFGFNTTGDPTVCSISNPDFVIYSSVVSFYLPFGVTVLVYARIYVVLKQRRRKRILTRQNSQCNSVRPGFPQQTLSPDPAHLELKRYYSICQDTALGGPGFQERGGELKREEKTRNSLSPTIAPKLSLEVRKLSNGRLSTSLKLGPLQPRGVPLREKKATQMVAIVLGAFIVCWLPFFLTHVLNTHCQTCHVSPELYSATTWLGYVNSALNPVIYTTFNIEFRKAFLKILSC
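Cells expressing the human receptor were seeded at 1500 cells/well, incubated overnight at 37 degrees C in 5% CO2, then exposed to library compounds with dopamine controls for 90 minutes at 37 degrees C before luminescent detection.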
DRD3 agonist: activates the human D3 dopamine receptor; P35462; D3R DiscoveRx beta-arrestin cells, luminescence, 90 min; max activation, %; actives 0.58% (n = 410,000); AID 652048; in the data active = max activation above about 30%; also: 0% is about no effect
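Agonist mode: compounds and dopamine controls were applied to plated cells for 90 min at 37 degrees C after an overnight attachment at 1500 cells/well. Luminescent read-out followed 30 - 60 minutes at room temperature with DiscoveRx detection reagent.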
Active calls of the source: *; ? = inconclusive; nt = no result shown; ! = repeats disagree. Rows were chosen to be rich in hits. Some 2.8% of all compounds tested hit in one or more screens of this group.

SMILES	Giardia killer	B2AR arrestin	DRD3 antagonist	DRD3 agonist
COc1ccc(NC(=O)C2CCN(Cc3cnn(-c4ccccc4)c3-n3cccc3)CC2)cc1OC	-15.8	nt	-73.3*	-15.6
COc1ccc(Cl)cc1NC(=O)CCN1CCN(Cc2ccccc2)CC1	0.9	0.3%	?	-3.3
CC(C)CNC(=O)C1(C)CCCN1C(=O)c1ccncc1 (stereo unspecified)	nt	nt	4.0	88.6*
Cc1ccc(C(=O)C2CCN(CC(=O)Nc3ccc4c(c3)OCCO4)CC2)cc1	-8.7	-0.9%	-69.6*	0.0
Cc1ccc(CN(C(=O)c2ccc([N+](=O)[O-])cc2)c2ccccn2)cc1	nt	nt	nt	4.2
CC(=O)Nc1ccc(NC(=O)CSc2nnc(-c3ccccc3)n2Cc2ccc3c(c2)OCO3)cc1	-14.6	-0.1%	-102.7*	-0.6
CCOc1ccc(N=C(C)Nc2ccc(OCC)cc2)cc1	nt	nt	nt	-8.3
CS(=O)(=O)c1ccc(C(=O)OCC(=O)Nc2cccnc2Cl)cc1[N+](=O)[O-]	-9.2	-0.3%	-67.5*	-22.1
O=C(CNC(=O)c1ccccc1F)OCc1nc2ccccc2s1	-7.2	0.0%	16.2	4.7
CCOc1ccccc1NC(=O)Cn1c(=O)n(-c2ccc(C)c(C)c2)c(=O)c2c(C)c(C(=O)N(C)C)sc21	nt	nt	nt	-12.7
O=C(CCN1CCc2ccccc2C1)Nc1ccccc1	6.1	-0.2%	-73.2*	-10.8
Cc1ccc(CNC(=O)CSc2nc3ccccc3nc2Cc2ccc(C)cc2)cc1	nt	nt	nt	-6.2
Clc1cc(Br)ccc1OCCOCCN1CCCC1	-0.6	-0.7%	-81.1*	-18.4
CCCn1c(=N)c(C(=O)NC2CCCCC2)cc2c(=O)n3cc(C)ccc3nc21	nt	nt	nt	0.2
Cc1cc(O)c(C(c2ccc(Cl)cc2)N2CCN(c3ccccc3)CC2)c(=O)n1Cc1ccco1 (stereo unspecified)	nt	nt	nt	-16.0
CCN(CC)c1ccc(NC(=O)C2CCN(S(=O)(=O)c3cnc[nH]3)CC2)c(C)c1	nt	nt	nt	-11.7
COc1cccc(N2CCN(C(=O)C3CCCN(S(=O)(=O)c4cccc5nsnc45)C3)CC2)c1 (stereo unspecified)	nt	nt	nt	13.4
O=C(CN1CCC(C(=O)c2ccc(F)cc2)CC1)Nc1ccccc1Cl	2.3	0.3%	-56.9*	-23.4
COc1cc(OC)cc(C(=O)NCC(=O)Nc2ccc(-c3ccccc3)cc2)c1	-3.4	0.7%	-59.5*	-24.1
Cc1ccccc1NC(=O)c1ccc([N+](=O)[O-])o1	?	0.4%	3.3	-2.0
CCC(C)S(=O)(=O)c1oc(-c2ccc(F)cc2)nc1S(=O)(=O)c1ccc(F)cc1 (stereo unspecified)	nt	nt	nt	-37.1
COc1ccc(C(=O)N(Cc2ccco2)Cc2cccs2)cc1	15.4	nt	nt	nt
Cc1[nH]c2ccccc2c1CCNC(=O)c1ccc2c(c1[N+](=O)[O-])C(=O)c1ccccc1C2=O	2.7	-0.3%	-85.2*	-16.5
Cc1ccc(C)c(OCc2cc(C(=O)NC3CCN(Cc4ccccc4)CC3)no2)c1	9.5	-0.1%	-92.6*	-26.6
Cc1ccc(OCC(=O)Nc2ccc3c(c2)nc(CCNC(=O)c2ccco2)n3C)cc1	nt	nt	nt	-16.4
SMILES	Giardia killer	B2AR arrestin	DRD3 antagonist	DRD3 agonist
CCOC(=O)N1CCC(N2CCN(S(=O)(=O)c3ccc(C)cc3)CC2)CC1	-6.5	0.2%	-25.9	-3.5
Cc1c(C)c2ccc(OCC(=O)Nc3ccccn3)c(C)c2oc1=O	-98.0*	0.6%	12.4	0.2
OC(CNC1Cc2ccccc2C1)COc1ccc(F)cc1 (stereo unspecified)	24.1	-0.9%	-64.2*	-28.7
C[C@H](CCC(=O)OCc1cn(CC(=O)c2ccc(O)cc2)nn1)C1CC[C@H]2[C@@H]3CC[C@@H]4C[C@H](O)CC[C@]4(C)[C@H]3C[C@H](O)[C@]12C (stereo partly specified)	6.0	nt	36.7	43.6*
COc1cccc(C(=O)NC2CC3CCCC(C2)N3Cc2ccc(F)cc2)c1 (stereo unspecified)	nt	nt	-107.0*	-11.6
CCn1c(Cc2ccccc2)nnc1SCC(=O)Nc1ccc2c(c1)OCCO2	-13.5	-0.2%	18.1	35.4*
COc1ccc(CNCCS(=O)(=O)NC2CCCCC2)cc1	21.0	nt	-52.7*	-43.9
O=C(Cc1cccs1)N1CCN(c2nc(-c3ccc(Cl)cc3)cs2)CC1	9.5	-0.6%	53.2	36.5*
COc1ccc(C(NC(=O)C2CCN(CCCOc3ccccc3)CC2)c2cccs2)cc1 (stereo unspecified)	nt	nt	-74.8*	-11.6
Cc1ccc(S(=O)(=O)N2CCN(C(=O)C3CC3C)CC2)c(C)c1 (stereo unspecified)	-4.1	0.3%	-64.1*	2.7
Cc1ccccc1CN(C)CCc1ccccn1	1.1	0.2%	-12.7	-5.7
NC(=O)C1CCN(Cc2nc(-c3ccccc3)no2)CC1	2.8	-0.6%	28.9	34.0*
CC(C)(C)NS(=O)(=O)c1cccc(S(=O)(=O)c2cccc(S(=O)(=O)NC(C)(C)C)c2)c1	8.5	-0.7%	-122.5*	-9.7
COc1ccccc1/C=C/c1ccc2cccc(O)c2n1	?	-0.4%	-11.7	-17.4
O=C(NCCN1CCN(c2ccccc2)CC1)C1CCN(S(=O)(=O)c2cccc3nsnc23)CC1	-5.8	-0.2%	-16.4	93.9*
NCCCC[C@H](NC(=O)[C@@H]1CCCN1C(=O)[C@@H]1CSSC[C@H](N)C(=O)N[C@@H](Cc2ccccc2)C(=O)N[C@@H](Cc2ccccc2)C(=O)N[C@@H](CCC(N)=O)C(=O)N[C@@H](CC(N)=O)C(=O)N1)C(=O)NCC(N)=O	nt	nt	nt	-1.8
CS(=O)(=O)c1ccc(C(=O)OCC(=O)N2CCCC2)cc1[N+](=O)[O-]	-17.5	nt	nt	nt
O=C(NCCN1CCOCC1)c1ccccc1N1C(=O)[C@@H]2Cc3c([nH]c4ccccc34)C(c3ccccc3)N2C1=O (stereo partly specified)	2.0	-1.7%	0.0	-24.4
CCOc1ccc(NC(=O)CC(NC(C)=O)c2ccccc2)cc1S(=O)(=O)N1CCCC1 (stereo unspecified)	-20.3	-0.1%	?	-6.0
COc1ccc(OC)c(-c2cc(C3CCN(C(=O)OC(C)(C)C)CC3)[nH]n2)c1	2.9	-0.2%	14.0	45.6*
CS(=O)(=O)N1CCCCC1c1cc(C(=O)Nc2cccc(C#N)c2)no1 (stereo unspecified)	nt	nt	-8.3	-16.1
COc1ccc(NS(=O)(=O)c2ccc(O)c(C(=O)OCC(=O)NC(C)C3CC4CCC3C4)c2)cc1 (stereo unspecified)	-16.0	-0.1%	-1.5	-0.6
CC(CCN1CCOCC1)c1ccccc1 (stereo unspecified)	7.2	-0.3%	-12.2	-1.6
O=S(=O)(c1ccc(OC(F)(F)F)cc1)N1CCN(c2nc(-c3ccccc3)nc3ccccc23)CC1	-22.1	nt	nt	nt
CCOc1ccccc1OCCOCCN1CCN(Cc2ccccc2)CC1	-8.1	0.2%	?	-19.0
SMILES	Giardia killer	B2AR arrestin	DRD3 antagonist	DRD3 agonist
CCOC(=O)C1=CN(Cc2cccc(F)c2)S(=O)(=O)NC1c1cccc(OC)c1 (stereo unspecified)	21.4	0.0%	-17.0	-2.7
CCOCCc1nn2c(=O)cc(COC(=O)c3cccc(C)c3)nc2s1	nt	nt	nt	5.5
O=C(c1cc2c(=O)oc3ccccc3c2s1)N1CCN(c2cccc(Cl)c2)CC1	nt	nt	nt	-4.6
Cc1ccc(OCCCCN2CCCCC2)cc1	15.0	-0.8%	-13.0	-5.9
COCCC(=O)N1CCCC(CNS(=O)(=O)c2ccc(OC)cc2)C1 (stereo unspecified)	-17.6	-0.5%	-63.3*	-2.7
Fc1ccccc1N1CCN(Cc2cnc(Cl)s2)CC1	7.4	0.2%	-20.6	49.7*
COc1ccc(Cl)cc1/C=C/c1ccc2cccc(O)c2n1	4.0	0.4%	-84.1*	-21.6
CCCCNc1c(-c2ccc(SC3CCCCC3)cc2)nc2cnccn12	15.7	-0.2%	106.4	39.7*
C#CCCCCCCC#CCN(C)C	-15.4	2.8%	-58.1*	-15.3
CC(=O)c1nc(N2C(=O)CC(Cc3cccc(C)c3)C2=O)sc1C (stereo unspecified)	-4.2	-1.1%	-55.4*	8.1
COc1ccccc1/C=C/CN1CCCC(CCC(=O)NCc2ccc(F)c(F)c2)C1 (stereo unspecified)	-5.5	0.1%	-66.2*	-18.1
C[C@@H]1C(=O)O[C@@H]1[C@@H](C)CO[Si](c1ccccc1)(c1ccccc1)C(C)(C)C	11.8	nt	nt	nt
